# Compound activity (PubChem)
# The sample as a whole holds a higher share of hits than the screen did.
# LmPK inh: LmPK (Leishmania mexicana) enzyme inhibition; 290,000 tested, 0.37% active; Potency, µM (series often up to 57.5 µM), without a hit: at the top dose activity change, negative = inhibition, hits mostly inhibitors; AID 1721; purified LmPK, Kinase-Glo ATP luminescence, 1 h; note: potency is the fitted concentration of half-maximal effect; % is set by controls: 0 for no effect and ±100 for the full control effect
#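 Kinase-Glo luminescence read after 1 h RT reaction of 0.1 nM LmPK with 0.5 mM PEP and 0.1 mM ADP. Activity scaled between uninhibited and enzyme-free controls.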
# Shiga toxin inh: Shiga toxin inhibition; Vero cells, Shiga toxin protein synthesis inhibition reporter; inhibition, % at 38.7 µM; 290,000 tested, 9.2% active; AID 2315; in the data active = inhibition mostly above about 28%, no sharp cut-off; inactive = mostly below about 43%; note: 0% is about no effect
# RE007 growth inh: less growth of the S. pombe RE007 Vpr strain | S. pombe RE007 Vpr strain, BacTiter-Glo ATP luminescence, 24 h | AID 651644 | Potency, µM (highest dose often 92.2 µM), inactives show top-dose activity change, negative = less growth, usual class: inhibitors | 360,000 tested, 0.21% active; active = well fitted falling curve with a large enough effect; inconclusive = small, poorly fitted or top-dose-only effect; inactive = no such curve, though single readings can be large or run the other way; note: potency is the fitted concentration of half-maximal effect; % is set by controls: 0 for no effect and ±100 for the full control effect; nearly all actives have a fitted effect of over 50% in size
#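 Fission yeast RE007 carrying one integrated HIV-1 vpr copy, seeded at OD 0.01 in PMG+AL medium with 23 nL pinned compound. Grown 24 h at 30 degrees; viability read by BacTiter-Glo luminescence after 5 min.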
# Tb PYK inh: blocks Trypanosoma brucei pyruvate kinase. Potency, µM (highest dose often 76.8 µM), for inactives: at the highest dose activity, negative = inhibition, usual class: inhibitors. Q57TT1. 410,000 tested, 0.12% active. AID 624173. TbPYK enzyme, Kinase-Glo Plus ATP luminescence, 45 min; note: potency is the fitted concentration of half-maximal effect; % is set by controls: 0 for no effect and ±100 for the full control effect; nearly all actives have a fitted effect of over 50% in size
#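 Luminescence from Kinase-Glo Plus, added after a 45-minute room-temperature reaction, served as the end-point read-out. The enzyme and substrate were preincubated with compound before ADP (130 uM final) initiated turnover. Concentration-effect curves came from normalized qHTS data.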
# Cycloheximide cs: counter-screen hit for Shiga toxin inhibitors, cycloheximide | cell reporter, cycloheximide protein synthesis inhibition counterscreen | max response, % | 300,000 tested, 12% active; in the data active = max response mostly above about 13%, no sharp cut-off; inactive = mostly below about 14%; note: read at 38.3 µM for the half of the compounds with a filed dose; 0% is about no effect
# FBPA Giardia inh: Giardia lamblia aldolase inhibition; A8B2U2; purified Giardia FBPA; Potency, µM (top dose mostly 59.6 µM), for inactives: top-dose activity, negative = inhibition, hits mostly inhibitors; 290,000 tested, 0.71% active; AID 2451; note: potency is the fitted concentration of half-maximal effect; % is set by controls: 0 for no effect and ±100 for the full control effect; nearly all actives have a fitted effect of over 55% in size
# Target sequence (A8B2U2 whole entry, looked up): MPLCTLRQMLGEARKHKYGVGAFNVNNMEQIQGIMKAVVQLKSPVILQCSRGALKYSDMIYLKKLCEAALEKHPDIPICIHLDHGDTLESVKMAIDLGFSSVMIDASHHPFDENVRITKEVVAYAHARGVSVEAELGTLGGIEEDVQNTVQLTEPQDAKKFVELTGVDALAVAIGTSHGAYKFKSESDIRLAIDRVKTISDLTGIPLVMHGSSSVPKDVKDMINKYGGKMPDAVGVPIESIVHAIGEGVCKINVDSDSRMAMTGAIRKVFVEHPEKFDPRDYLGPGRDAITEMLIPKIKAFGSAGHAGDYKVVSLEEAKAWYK
#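 40 nM FBPA preincubated 10 min at RT with compound (up to 57.5 uM final), then substrate plus GAPDH/TPI/NAD/arsenate coupling and diaphorase/resazurin added. Fluorescence read after 20 min at RT, 525/598 nm.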
# Numbers without * were called inactive; ? = inconclusive; · = no result given; [ ] = another dose, or the depositor's remark. Unless noted, calls come from the whole dose curve; as a rule, active = well fitted curve in the direction sought with a large enough effect; inconclusive = small, poorly fitted or top-dose-only effect, or another doubt; inactive = no such curve, though single readings can be large; an effect the other way counts as inactive or inconclusive.
SMILES,LmPK inh,Shiga toxin inh,RE007 growth inh,Tb PYK inh,Cycloheximide cs,FBPA Giardia inh
COc1nc(Nc2ccccc2F)nc(OC)n1,-6%,21,3%,-3%,12*,15%
Cc1ccc(C)c(OCCn2nnc3ccccc32)c1,1%,34*,?,2%,33*,-2%
O=P(O)(O)OC(CO)CO,·,-10,·,0%,-2,6%
CN(CCN1CCOCC1)C(=O)c1cc(COc2ccc(F)c(F)c2)on1,-3%,88,-3%,-2%,34*,·
O=C(O)C(=O)/C(=C\c1ccccc1)c1ccc2ccccc2n1,7%,89*,-3%,4%,34*,0%
Cc1ccc2c(c1)COc1c3ccc(C(=O)N[C@@H](CO)C(C)C)cc3nn1-2,3%,74*,0%,-7%,55*,16%
CCN(CC)S(=O)(=O)c1ccc(/C=C/C(=O)O)cc1,-2%,18,-10%,4%,-3,16%
COc1ccc(C(=O)Nc2ccc3c(c2)OCCO3)cc1,25µM*,9,9%,-19%,15*,-22%
O=C(Nc1cccc(F)c1)/C(=C\c1cccnc1)NC(=O)c1ccco1,-2%,-4,-1%,2%,1,-4%
O=C1c2ccccc2C(=O)N1CCc1ccccc1,·,·,0%,-7%,·,·
O=C(Nc1ccc(Oc2ccc3ccccc3c2)cc1)c1ccco1,7%,47,?,4%,7,-9%
Cc1ccc(C(=O)Nc2ccc(Cl)cn2)cc1S(=O)(=O)N1CCOCC1,-4%,61*,-13%,-1%,35*,15%
COc1ccc(C(=O)CSc2nccn2C)c(OC)c1,-18%,57*,2%,-9%,50*,·
COc1ccc(-n2nc(C(=O)NCC(=O)N3CCN(c4ccccn4)CC3)c3ccccc3c2=O)cc1,9%,21,-10%,-1%,11,0%
Cc1ccc2c(CC(=O)Nc3ccc(S(=O)(=O)N4CCCCC4)cc3)coc2c1,·,·,·,-8%,·,·
O=C(COC(=O)c1ccc2ncsc2c1)NC(=O)c1ccccc1,0%,-14,-8%,-18%,10,-2%
O=C(N/N=C/c1ccc(F)cc1)c1ccccc1,-18%,126*,-8%,-10%,33*,-5%
O=C(CS(=O)(=O)c1ccccc1)c1cc2cc(F)ccc2oc1=O,0%,45*,15%,-15%,50*,·
CCn1nc(NC(=O)C2CCCO2)c2cc3cc(C)ccc3nc21 (centres undefined),0%,31,23%,-13%,14,-4%
CCn1c(SCc2ccccc2C)nc(=O)c2c(C(=O)OC)cc(C3CC3)nc21,·,·,·,4%,·,·
COc1ccc(Cn2c(SCc3ccc(C(=O)NCc4cccs4)cc3)nc3cccnc32)cc1,·,·,·,0%,·,·
CC(=O)NCCC(=O)Nc1nc(-c2ccc3ccccc3c2)cs1,0%,52*,1%,-1%,29*,2%
CC(C)Cn1c(-c2nn(C)cc2Cl)n[nH]c1=S,13µM*,-15,11%,?,-1,·
Nc1nn(-c2ccccc2)c2ccc([N+](=O)[O-])cc12,7%,34,?,-12%,26*,-9%
COc1cccc(OCC(O)CN2CCC(CN3C(=O)c4cccc5cccc(c45)C3=O)CC2)c1 (centres undefined),15%,13,2%,0%,-5,-4%
SMILES,LmPK inh,Shiga toxin inh,RE007 growth inh,Tb PYK inh,Cycloheximide cs,FBPA Giardia inh
CN(C(=O)CCc1nc(-c2ccccc2F)no1)c1ccc(Cl)cc1,·,·,·,1%,·,·
N=c1oc2ccccc2cc1C(=O)Nc1ccccc1,-5%,116*,-6%,-11%,46*,10%
O=C(N/N=C/c1cccnc1)c1ccc2ccccc2c1O,-2%,38*,-25%,-8%,20*,·
Cn1ccc(NC(=O)c2ccc(Cl)cc2)n1,·,·,4%,5%,·,·
Cc1ccc(NC(=O)/C=C/c2ccc3c(c2)OCO3)nc1,2%,147*,7%,-8%,57*,-4%
C=CCC1(C(C)CCC)C(=O)NC(=O)NC1=O (centres undefined),·,·,·,0%[157 µM],·,·
COc1ccc(OC)c(NC(=O)Cn2cc(C(=O)c3cccs3)c3ccccc32)c1,·,·,·,-4%,·,·
COc1nc(NCc2ccco2)nc(NC2CCCCC2)n1,0%,42,-6%,-2%,26*,2%
C/C(CC(=O)Nc1cccc(Br)c1)=N\NC(=O)c1ccc(O)cc1O,0%,65*,-2%,-4%,31*,-1%
Clc1ccc2[nH]c3c(NCCCN4CCOCC4)ncnc3c2c1,1%,21,-6%,-6%,23,4%
COc1ccc(C(=O)NC(=S)Nc2nnn(C)n2)cc1,4%,-4,·,-13%,-2,1.8µM*
O=C1CN(C(=O)COC(=O)CCC(=O)c2ccc(F)cc2)c2ccccc2N1,·,·,1%,3%,·,·
COc1nc(Nc2cccc(F)c2)nc(OC)n1,-1%,·,7%,0%,20*,6%
COc1ccc(C)cc1NC(C)C(=O)NC(=O)NC1CCCCC1 (centres undefined),·,·,20%,3%,·,·
CC(=O)c1ccc(NC(=O)C2=CC(c3ccco3)=NS(=O)(=O)N2C)cc1,-2%,27,-3%,0%,15*,-4%
CN(C)C(CNC(=O)CCc1nc2ccccc2s1)c1ccccc1 (centres undefined),0%,-3,16%,2%,5,2%
CCC(=O)Nc1ccc(NC(=O)c2cc3ccccc3o2)c(OC)c1,1%,34*,11%,2%,27*,3%
Cc1ccc(Cl)cc1-n1ncc2c(N3CCN(Cc4ccccc4)CC3)ncnc21,·,·,·,1%,·,·
CCn1ccc(C(=O)Nc2ccccc2SC)n1,-15%,88*,-3%,-7%,33*,3%
CCCCOc1ccc(-c2nnc(-c3cc[n+](C)cc3)o2)cc1,2%,34,0%,-2%,3,-4%
Cc1sc(-c2cc3c([nH]c2=O)CC(c2ccccc2)CC3=O)nc1-c1ccc(Cl)cc1 (centres undefined),·,·,·,-7%,·,·
COc1ccc(S(=O)(=O)N2CCC(C(=O)NCC3CCCO3)CC2)cc1 (centres undefined),0%,51*,-5%,-14%,8,1%
Cc1cc(/C=C2/NC(=S)NC2=O)c(C)n1-c1cccnc1,-5%,51*,6%,-2%,37*,-16%
Cc1ccc(COc2ccc3oc(-c4ccccc4)c(C(=O)O)c3c2)cc1,·,14,·,-7%,0,·
COc1ccc(CCC(=O)N2CCCc3ccccc32)cc1,-4%,-21,12%,-4%,16,1%
COc1cc(C(=O)NCC(c2cccs2)S(=O)(=O)c2ccc(F)cc2)cc(OC)c1OC (centres undefined),·,·,·,1%,·,·
O=C(N/N=C/c1cn(-c2cccs2)nc1-c1ccccc1)c1ccccc1Cl,0%,102*,-6%,-5%,21*,3%
